SMN2 splice up: enhancers of SMN2 splice variant expression | AID 1458 | Potency, µM (series often up to 46.1 µM), inactives show at the highest dose activity change, positive = activation, usual class: activators | 210,000 tested, 2.8% active | HEK293 SMN2-luciferase splicing reporter, luminescence, 30-36 h; further: % of control where 0% means no effect; nearly all actives have a fitted effect of over 55% in size
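HEK293 cells carry an SMN2 minigene-luciferase reporter in which exon 7 inclusion puts luciferase in frame. Cells were seeded at 2000 cells/well, attached for 10-12 hours, then exposed to compounds for 30-36 hours at 37C before ONE-Glo luminescence.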
Rab9 promoter act: activates the Rab9 promoter. Huh7 Rab9 promoter-luciferase reporter, luminescence, 24 h. Potency, µM (doses to about 9.22 µM), without a hit: at the top dose activation, negative = inhibition, most hits filed as activators. 320,000 tested, 2.8% active; further: % of control where 0% means no effect; nearly all actives have a fitted effect of over 60% in size
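Stable Rab9-luc Huh7, 1500 cells/well, 2 h settle; cmpd in DMSO, 24 h, 37 °C/5% CO2; luciferase reagent 10 min RT; luminescence.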
NPC1 prom act: activators of NPC1 promoter. Huh7 NPC1 promoter luciferase reporter, 24 h. Potency, µM (series often up to 9.22 µM), for inactives: at the highest dose activation, usual class: activators. 320,000 tested, 2.4% active. AID 485313; further: % of control where 0% means no effect; nearly all actives have a fitted effect of over 60% in size
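Huh7 reporter cells (NPC1 promoter driving luciferase) are dosed with compound for 24 h at 37 °C, 5% CO2; luciferase detection reagent is then added and luminescence measured after 10 min at ambient temperature.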
ELG1 genotoxic: genotoxicity induction in ELG1-luciferase HEK293T cells; HEK293T ELG1-luciferase reporter, luminescence, 16 h; Potency, µM (doses to about 46 µM), without a hit: at the top dose activity change, positive = activation, hits mostly activators; 330,000 tested, 1.3% active; further: % of control where 0% means no effect; nearly all actives have a fitted effect of over 60% in size
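HEK293T cells expressing luciferase-tagged ELG1 were exposed to compound or DMSO vehicle for 16 hr at 37 °C and 5% CO2. Luciferase activity was then measured with ONE-Glo after 30 min at room temperature.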
FLuc counter: firefly luciferase modulation, counter-screen for miR-21 project. P08659. purified FLuc, Km substrates, luminescence inhibition. Potency, µM (series often up to 57.5 µM), inactives show at the highest dose activity change, negative = inhibition, actives largely listed as inhibitors. 360,000 tested, 6.9% active. AID 588342;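 further: plate controls were vehicle for no effect and reference inhibitor for full effect; nearly all actives have a fitted effect of over 55% in size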
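Biochemical qHTS of compounds, final roughly 60 µM downward over six points, against 10 nM purified firefly luciferase using Km concentrations of substrates (10 uM D-luciferin, 10 uM ATP) in Tris acetate pH 7.5 buffer; luminescence output.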
ELG1 DNA repair: ELG1-dependent DNA repair inhibition; Potency, µM (doses to about 46.1 µM), for the others: top-dose activity change, negative = inhibition, most hits filed as inhibitors; AID 504467; HEK293T ELG1-luciferase reporter, luminescence, 16 h; DNA damage induced by 5-fluorouridine; 330,000 tested, 2.3% active; further: on the % scale 0 is the no-effect control and ±100 the full control effect; nearly all actives have a fitted effect of over 55% in size
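Reporter activity after DNA damage by 5-fluorouridine is monitored. Compound-treated cells incubate 16 hr at 37 °C, then ONE-Glo is added for 30 min before luminescence reading.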
ELG1 FLuc counter: luciferase inhibition in cell-free luciferin readout for ELG1 hits; shares compounds with ELG1 DNA repair; cell-free firefly luciferase luminescence counter-screen, ViewLux; Potency, µM (doses to about 46.1 µM), for inactives: at the top dose activity change, negative = inhibition, most hits filed as inhibitors; 350 tested, 3% active; further: on the % scale 0 is the no-effect control and ±100 the full control effect
ELG1-Luc inh: confirmation of human ELG1-dependent DNA repair inhibitors; 670 tested, 68% active; Potency, µM (doses to about 46.1 µM), for inactives: at the highest dose activity change, negative = inhibition, most hits filed as inhibitors; HEK293T ELG1-luciferase levels, luminescence; cells co-treated with 5-fluorouridine; shares compounds with ELG1 DNA repair; further: on the % scale 0 is the no-effect control and ±100 the full control effect; nearly all actives have a fitted effect of over 55% in size
Target sequence (Q96QE3 whole entry, looked up): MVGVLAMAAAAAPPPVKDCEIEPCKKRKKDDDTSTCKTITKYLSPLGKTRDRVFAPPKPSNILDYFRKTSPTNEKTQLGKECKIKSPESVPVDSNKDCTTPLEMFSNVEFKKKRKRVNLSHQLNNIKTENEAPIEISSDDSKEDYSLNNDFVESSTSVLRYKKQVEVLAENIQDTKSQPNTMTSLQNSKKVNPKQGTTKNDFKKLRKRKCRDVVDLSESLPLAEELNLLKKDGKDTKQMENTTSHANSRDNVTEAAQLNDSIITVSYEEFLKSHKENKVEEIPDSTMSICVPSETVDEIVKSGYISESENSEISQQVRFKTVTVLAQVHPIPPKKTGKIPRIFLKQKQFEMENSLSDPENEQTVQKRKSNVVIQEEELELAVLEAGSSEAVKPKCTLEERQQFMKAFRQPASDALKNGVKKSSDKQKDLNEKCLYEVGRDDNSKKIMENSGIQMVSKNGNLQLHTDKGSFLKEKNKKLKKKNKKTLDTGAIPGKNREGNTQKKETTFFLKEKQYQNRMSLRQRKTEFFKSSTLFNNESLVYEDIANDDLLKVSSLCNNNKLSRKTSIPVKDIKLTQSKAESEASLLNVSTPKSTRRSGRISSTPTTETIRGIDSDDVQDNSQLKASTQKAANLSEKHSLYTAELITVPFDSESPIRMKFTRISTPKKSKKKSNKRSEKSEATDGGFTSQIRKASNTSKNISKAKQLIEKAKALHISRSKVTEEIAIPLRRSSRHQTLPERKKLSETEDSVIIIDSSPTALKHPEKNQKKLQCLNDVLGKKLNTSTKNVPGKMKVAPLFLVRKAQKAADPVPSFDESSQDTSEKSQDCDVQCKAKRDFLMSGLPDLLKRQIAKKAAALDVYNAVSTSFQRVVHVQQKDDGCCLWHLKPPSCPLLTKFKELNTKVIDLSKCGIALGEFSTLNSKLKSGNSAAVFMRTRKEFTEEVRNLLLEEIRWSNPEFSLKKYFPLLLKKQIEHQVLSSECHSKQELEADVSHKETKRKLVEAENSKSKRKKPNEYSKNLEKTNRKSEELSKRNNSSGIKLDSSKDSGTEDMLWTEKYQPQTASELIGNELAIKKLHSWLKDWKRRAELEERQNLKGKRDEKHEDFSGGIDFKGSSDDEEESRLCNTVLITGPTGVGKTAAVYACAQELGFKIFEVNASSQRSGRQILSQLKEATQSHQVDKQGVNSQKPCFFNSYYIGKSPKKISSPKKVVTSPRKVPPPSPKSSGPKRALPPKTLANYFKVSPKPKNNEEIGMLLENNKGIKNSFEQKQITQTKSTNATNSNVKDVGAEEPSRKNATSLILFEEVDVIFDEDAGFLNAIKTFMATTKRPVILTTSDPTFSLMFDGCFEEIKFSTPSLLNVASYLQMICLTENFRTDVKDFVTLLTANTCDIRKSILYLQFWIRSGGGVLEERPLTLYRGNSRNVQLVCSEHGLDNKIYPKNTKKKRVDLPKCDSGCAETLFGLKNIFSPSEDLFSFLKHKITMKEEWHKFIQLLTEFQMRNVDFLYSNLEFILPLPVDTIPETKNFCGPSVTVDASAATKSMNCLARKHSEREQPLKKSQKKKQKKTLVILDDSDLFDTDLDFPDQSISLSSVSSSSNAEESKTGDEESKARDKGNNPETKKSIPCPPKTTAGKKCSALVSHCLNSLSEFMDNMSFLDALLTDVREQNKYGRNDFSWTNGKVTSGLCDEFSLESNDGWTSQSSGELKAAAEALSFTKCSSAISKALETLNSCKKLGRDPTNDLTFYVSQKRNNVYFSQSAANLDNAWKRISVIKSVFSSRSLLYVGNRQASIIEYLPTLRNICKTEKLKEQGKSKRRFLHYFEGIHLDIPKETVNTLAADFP
ELG1-Luc MMS: inhibits ELG1-dependent repair under MMS stimulation in HEK293T cells | shares compounds with ELG1 DNA repair | HEK293T luciferase-tagged ELG1 level, MMS stimulated | Potency, µM (doses to about 46.1 µM), for the others: at the top dose activity change, negative = inhibition, actives largely listed as inhibitors | 670 tested, 53% active; further: on the % scale 0 is the no-effect control and ±100 the full control effect; nearly all actives have a fitted effect of over 60% in size
ELG1 5-FU: confirmation of ELG1 repair inhibitors: viability with 5FU; shares compounds with ELG1 DNA repair; cell viability with 5-FU, ELG1-dependent repair; Potency, µM (titrated, usually from 46.1 µM), inactives show at the highest dose activity change, negative = viability loss, usual class: cytotoxic; 670 tested, under 10 active;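 further: ELG1-luc HEK293T cells cotreated with 5-fluorouridine at 10 µM final; viability measured 16 h after compound addition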
ELG1 MMS cell: confirmation of ELG1 repair inhibitors: viability with MMS; Potency, µM (titrated, usually from 46.1 µM), without a hit: top-dose activity change, negative = viability loss, most hits filed as cytotoxic; Cell viability with MMS, ELG1-dependent DNA repair; AID 624251; 670 tested, 33% active; shares compounds with ELG1 DNA repair;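 further: ELG1-luc HEK293T cells co-treated with 10 µM MMS; viability read 16 h after compound addition; on the % scale 0 is the no-effect control and ±100 the full control effect; nearly all actives have a fitted effect of over 60% in size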
ELG1 unstim viab: counter-screen for ELG1 repair inhibitors: unstimulated cell viability | shares compounds with ELG1 DNA repair | cell viability counter-screen, unstimulated, luminescence | Potency, µM (doses to about 45.9 µM), without a hit: at the top dose activity change, negative = loss of viability, usual class: cytotoxic | 900 tested, 8% active | AID 624252;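 further: compound exposure lasted 16 hours before reading; on the % scale 0 is the no-effect control and ±100 the full control effect; nearly all actives have a fitted effect of over 55% in size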
FLuc biochem: counter-screen for ELG1 repair inhibitors: firefly luciferase inhibition; shares compounds with ELG1 DNA repair; purified firefly luciferase, luminescence counter-screen; Potency, µM (titrated, usually from 57.5 µM), for the others: at the highest dose activity, negative = inhibition, usual class: inhibitors; 350 tested, 10% active; AID 624253; further: on the % scale 0 is the no-effect control and ±100 the full control effect
* = called active by the depositor; ? = inconclusive; . = no result shown. An excerpt weighted towards active compounds, which were near 9.2% of everything screened. The call rests on the fitted dose curve; in most records, active means well fitted curve in the direction sought with a large enough effect; inconclusive means small, poorly fitted or top-dose-only effect, or another doubt; inactive means no such curve, though single readings can be large; an effect the other way counts as inactive or inconclusive. Potency means the concentration at half of the fitted maximal effect.

SMILES	SMN2 splice up	Rab9 promoter act	NPC1 prom act	ELG1 genotoxic	FLuc counter	ELG1 DNA repair	ELG1 FLuc counter	ELG1-Luc inh	ELG1-Luc MMS	ELG1 5-FU	ELG1 MMS cell	ELG1 unstim viab	FLuc biochem
CCS(=O)(=O)Nc1cccc(-c2cn3c(n2)SCC3)c1	.	-3%	0%	3%	-2%	15%	.	.	.	.	.	.	.
COC(=O)c1ccc(COC(=O)CCNS(=O)(=O)c2ccc(C)c(C)c2)cc1	.	3%	-3%	1%	1%	-2%	.	.	.	.	.	.	.
CN(C)c1ccnc2sc3c(=O)n(-c4ccccc4)cnc3c12	17%	0%	1%	-13%	0%	12µM*	12%	16µM*	?	14%	0%	?	-10%
CC(C)CC(=O)Nc1ccc(C(=O)CN2C(=O)NC3(CCOc4ccccc43)C2=O)cc1 (stereo unspecified)	.	8%	6%	-3%	0%	0%	.	.	.	.	.	.	.
COc1cccc(-c2nc3c(c(SCC(=O)N4CCOCC4)n2)Cc2c(CO)cnc(C)c2O3)c1	.	-4%	-1%	-7%	-1%	4.6µM*	9%	3.2µM*	14µM*	?	?	?	-2%
CC(C)Cc1nnc(NC(=O)C2CSC3(C)CCC(=O)N23)s1 (stereo unspecified)	.	-7%	1%	2%	-1%	0%	.	.	.	.	.	.	.
COc1ccc(CCc2nnc(CCC(=O)N(C)Cc3ccnc4ccccc34)o2)cc1	.	-21%	-16%	-2%	-16%	?	.	?	7.1µM*	-7%	6.3µM*	?	.
COc1cc(NC(=O)c2cc(-c3ccccc3)nc3c2cnn3C(C)C)cc(OC)c1OC	.	.	.	-14%	.	3.7µM*	.	7.1µM*	?	?	?	25µM*	.
Cc1onc(-c2ccccc2)c1C(=O)NC1CCC(C)CC1 (stereo unspecified)	.	-6%	1%	-4%	4%	2%	.	.	.	.	.	.	.
O=C(N/N=C/c1cc(Br)ccc1OC(=O)c1ccc(Br)cc1)c1ccncc1	.	-31%	-34%	-5%	-12%	4.1µM*	.	?	16µM*	-2%	?	-5%	.

From PubChem BioAssay
